Test results as given in PubChem BioAssay (NCATS).
Results filed as inconclusive are left out. Calls of active or inactive are those of the source. The call rests on the fitted dose curve; in most records, active means well fitted curve in the direction sought with a large enough effect; inconclusive means small, poorly fitted or top-dose-only effect, or another doubt; inactive means no such curve, though single readings can be large; an effect the other way counts as inactive or inconclusive.

Assays:
[1] = test system: HACAT; experiment: qHTS assay to identify novel small-molecules to repurpose for Merkel cell carcinoma treatment (AID 1296009); conditions: MCC and control cell lines, CellTiter-Glo viability, 72 h; at 44.8 µM (top of the series) unless noted; further: nearly all actives have a fitted effect of over 60% in size
Method in brief: (§1)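 Cell viability, measured as CellTiter-Glo luminescence, was normalized between DMSO and no-cell wells. The cells had been exposed to 8- or 11-point compound dilutions for 72 hr at 37 degree celsius.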

[2] = test system: NIH3T3; experiment: as above; conditions: MCC and control cell lines, CellTiter-Glo viability, 72 h; at 44.8 µM (top of the series) unless noted
Method in brief: as §1

[3] = test system: C33A; experiment: Primary qHTS to identify gynecologic anti-cancer compounds using libraries of approved drugs and bioactive compounds (AID 1345084); conditions: Gynecologic cancer cell panel viability, ATPlite luminescence, 48 h; series mostly up to 57.5 µM; further: nearly all actives have a fitted effect of over 55% in size
Method in brief: (§2)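 Cytotoxicity screen measuring ATP content by luciferase luminescence. Each compound is applied at five concentrations for 48 h at 37 C with 5% CO2.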

[4] = test system: CAOV3; experiment: as above; conditions: Gynecologic cancer cell panel viability, ATPlite luminescence, 48 h; series mostly up to 57.5 µM
Method in brief: as §2

[5] = test system: CASKI; experiment: as above; conditions: Gynecologic cancer cell panel viability, ATPlite luminescence, 48 h; series mostly up to 57.5 µM
Method in brief: as §2

[6] = test system: Es-2; experiment: as above; conditions: Gynecologic cancer cell panel viability, ATPlite luminescence, 48 h; series mostly up to 57.5 µM
Method in brief: as §2

[7] = test system: HeLa; experiment: as above; conditions: Gynecologic cancer cell panel viability, ATPlite luminescence, 48 h; series mostly up to 57.5 µM
Method in brief: as §2

[8] = test system: Hek293T; experiment: as above; conditions: Gynecologic cancer cell panel viability, ATPlite luminescence, 48 h, control line for the selectivity index; series mostly up to 57.5 µM
Method in brief: as §2

[9] = test system: JEG-3; experiment: as above; conditions: Gynecologic cancer cell panel viability, ATPlite luminescence, 48 h; series mostly up to 57.5 µM
Method in brief: as §2

[10] = test system: OV90; experiment: as above; conditions: Gynecologic cancer cell panel viability, ATPlite luminescence, 48 h; series mostly up to 57.5 µM
Method in brief: as §2

[11] = test system: PA-1; experiment: as above; conditions: Gynecologic cancer cell panel viability, ATPlite luminescence, 48 h; series mostly up to 57.5 µM
Method in brief: as §2

[12] = test system: SKOV3; experiment: as above; conditions: Gynecologic cancer cell panel viability, ATPlite luminescence, 48 h; series mostly up to 57.5 µM
Method in brief: as §2

[13] = test system: Tov-21-G; experiment: as above; conditions: Gynecologic cancer cell panel viability, ATPlite luminescence, 48 h; series mostly up to 57.5 µM
Method in brief: as §2

[14] = test system: Tov112D; experiment: as above; conditions: Gynecologic cancer cell panel viability, ATPlite luminescence, 48 h; series mostly up to 57.5 µM
Method in brief: as §2

Measured: Potency

CC1(CO)CCCC2(C)C1C(OC(=O)c1ccccc1)CC1C(=O)OCC12O (stereo not drawn)
inactive: all assays above

Cc1sc(C)c(C(=O)NC2(c3ccc(C(=O)O)cc3)CC2)c1Cc1ccc(C(F)(F)F)cc1
inactive: all assays above

CC(C)=CCC/C(C)=C/CO[C@@H]1O[C@H](CO[C@@H]2OC[C@](O)(CO)[C@H]2O)[C@@H](O)[C@H](O)[C@H]1O
inactive: [1] inactive [at 17.4 µM] | [2] inactive [at 17.4 µM] | [3] | [4] | [5] | [6] | [7] | [8] | [9] | [10] | [11] | [12] | [13] | [14]

CC1(C)CC[C@]2(C(=O)O)CC[C@]3(C)C(=CCC4[C@@]5(C)C[C@H](O)[C@H](O[C@@H]6O[C@H](CO)[C@@H](O)[C@H](O)[C@H]6O)[C@@](C)(CO)C5[C@H](O)C[C@]43C)[C@@H]2C1 (stereo partly drawn)
inactive: [1] inactive [at 17.4 µM] | [2] inactive [at 17.4 µM] | [3] | [4] | [5] | [6] | [7] | [8] | [9] | [10] | [11] | [12] | [13] | [14]

CC1(C)[C@H]2C[C@H](C/C=C\CCCC(=O)O)[C@@H](NC(=O)c3csc4ccc(O)cc34)[C@@H]1C2
inactive: all assays above

COc1ccc(N2CCN(CCCNC(=O)Cn3c(=O)c4cccn4c4c(C)ccnc43)CC2)cc1
inactive: all assays above

O=C(OCC1=C[C@@H](O)[C@@H]2C=CO[C@@H](O[C@@H]3O[C@H](CO)[C@@H](O)[C@H](O)[C@H]3O)[C@H]12)c1ccc(O)cc1
inactive: [1] inactive [at 17.4 µM] | [2] inactive [at 17.4 µM] | [3] | [4] | [5] | [6] | [7] | [8] | [9] | [10] | [11] | [12] | [13] | [14]

CC(C)=CCC[C@@](C)(O)[C@H]1CC[C@]2(C)[C@@H]1[C@H](O)CC1[C@@]3(C)CC[C@H](O[C@@H]4O[C@H](CO)[C@@H](O)[C@H](O)[C@H]4O[C@@H]4O[C@H](CO)[C@@H](O)[C@H](O)[C@H]4O)C(C)(C)[C@@H]3CC[C@]12C (stereo partly drawn)
inactive: [1] inactive [at 17.4 µM] | [2] inactive [at 17.4 µM] | [3] | [4] | [5] | [6] | [7] | [8] | [9] | [10] | [11] | [12] | [13] | [14]

OC[C@@]1(O)CO[C@@H](OC[C@H]2O[C@@H](Oc3ccccc3)[C@H](O)[C@@H](O)[C@@H]2O)[C@@H]1O
inactive: all assays above

OC[C@H]1O[C@@H](OCc2ccccc2)[C@H](O)[C@@H](O)[C@@H]1O
inactive: all assays above

C[C@@H]1CC[C@]2(C(=O)O)CC[C@]3(C)C(=CCC4[C@@]5(C)C[C@@H](O)[C@H](O)[C@@](C)(CO)C5CC[C@]43C)C2[C@H]1C (stereo partly drawn)
inactive: [1] inactive [at 17.4 µM] | [2] inactive [at 17.4 µM] | [3] | [4] | [5] | [6] | [7] | [8] | [9] | [10] | [11] | [12] | [13] | [14]

C=C(C)[C@@]1(O)C[C@@]2(C)C(=CC1=O)CC[C@@H](O)[C@@H]2C
inactive: all assays above
